Reference: PubChem BioAssay AID743287 (Broad Institute, 2014)
Screen size: about 370,000 compounds; about 2,300 (0.62%) were called active. The sample holds actives, similar compounds and a random draw of the others, so the mix is not that of the screen. Values without a mark were called inactive.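 The calls were made as follows: active = lowest replicate activation of at least 40%, so every replicate reaches that level; inactive = the rest.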

Experiment: GLuc luminescence reporter in INS-1E cells, primary screen for activators of glucose-dependent secretion of insulin (AID 743287);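 also: 0% = median of neutral control wells and 100% = median of IBMX positive control wells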
Conditions: INS-1E GLuc reporter insulin secretion, 2-3 h, at 16.6 µM, stronger effect = higher value

Row | Structure (SMILES) | activation
1 | O=C(/C=C/c1ccc(Cl)cc1)Nc1ccc(Br)cn1 | 3.4%
2 | O=C(Nc1ccc(CN2CCOCC2)cc1)c1cc(Cl)ccc1Cl | -0.035%
3 | C=CCSc1nc2c(c(=O)[nH]1)C(C(C)C)C(C#N)=C(N)O2 (configuration not stated) | 71.8% (active)
4 | C[C@H]1CN([C@@H](C)CO)C(=O)c2cc(NC(=O)C3CCCCC3)ccc2O[C@H]1CN(C)S(=O)(=O)c1cn(C)cn1 | 17.4%
5 | C[C@H](O)C#Cc1cnc2c(c1)C(=O)N([C@@H](C)CO)C[C@H](C)[C@H](CN(C)C(=O)c1ccccc1)O2 | 11.8%
6 | CC1(C)OC(=O)C2=C(C[C@@H](C3CC3)O[C@H]2CCc2cccc(Cl)c2)O1 | -7.22%
7 | COCCNc1nc(N)c([N+](=O)[O-])c(NCCO)n1 | 17.8%
8 | COc1ccccc1CNC(=O)CCCn1c(=O)c2ccccc2n(CC(=O)NC2CCCC2)c1=O | -9.86%
9 | CCC(=O)N1CCC2(CC1)CN(Cc1cccc(OC)c1)[C@@H](CO)c1[nH]c3cc(OC)ccc3c12 | 5.34%
10 | COc1ccc(NC(=O)Nc2cccc3c2O[C@H](CN(C)Cc2ccncc2)[C@@H](C)CN([C@@H](C)CO)C3=O)cc1 | 3.69%
11 | C[C@H](CO)N1C[C@H](C)[C@@H](CN(C)C(=O)Nc2ccnc(N3CCOCC3)c2)OCc2ccccc2-c2c(n(C)c3ccccc23)C1=O | -17.9%
12 | NC(=O)c1oc2ccccc2c1NC(=O)Cc1ccccc1 | 9.27%
13 | O=C(C[C@@H]1CC[C@@H](NC(=O)c2ccc3c(c2)OCO3)[C@H](CO)O1)NCc1ccc(Cl)cc1 | -2.44%
14 | C=CCn1c(SCc2ccccc2)nc2c1c(=O)[nH]c(=O)n2C | 52% (active)
15 | NS(=O)(=O)c1ccc(CNC(=O)c2cc(S(=O)(=O)N3CCOCC3)ccc2N2CCCC2)cc1 | 46.1% (active)
16 | CN(CC(=O)Nc1ccc(C(N)=O)cc1)S(=O)(=O)c1ccc2c(c1)OCCO2 | -7.44%
17 | CC(=O)N(C)C[C@@H]1Oc2ccc(N)cc2CC(=O)N(C)C[C@H]1C | -4.42%
18 | C[C@@H]1CN([C@H](C)CO)C(=O)c2cc(NC(=O)NC3CCCCC3)ccc2O[C@@H]1CN(C)S(C)(=O)=O | -8.57%
19 | COc1cccc(NC(=O)N[C@H]2C=C[C@@H](CC(=O)Nc3ccc(-c4ccccc4)cc3)O[C@@H]2CO)c1 | 58.9%
20 | COc1ccc(S(=O)(=O)N2CCOCC2)cc1NC(=O)Cc1c(F)cccc1Cl | -12.7%
21 | C[C@H](CO)N1C[C@H](C)[C@@H](CN(C)CC2CC2)Oc2ccc(NS(=O)(=O)c3cn(C)cn3)cc2CC1=O | 9.55%
22 | Cc1cc(C)c2oc(C(=O)Nc3ccc(S(=O)(=O)Nc4nccc(C)n4)cc3)cc(=O)c2c1 | 74.6% (active)
